# Experimental data from PubChem BioAssay AID2517 (National Center for Advancing Translational Sciences (NCATS), 2010).
# Where “and” joins values, the source holds several entries; their conditions need not be identical. Identical values can stand only once. Out of some 350,000 compounds screened, about 1,200 (0.34%) were called active. Entries that show only a call come without a potency. Roughly 3% stayed inconclusive and do not appear here. Calls come from the whole dose curve; as a rule, active = well fitted inhibition curve with a large enough effect; inconclusive = small, poorly fitted or top-dose-only effect; inactive = no such curve, though single readings can be large or run the other way. The sample as a whole holds a higher share of actives than the screen did. More than one record can exist for a structure, and the calls need not agree.
# Target: DNA repair nuclease/redox regulator APEX1 (Homo sapiens) (UniProt P27695)
# Sequence (P27695 whole entry, looked up): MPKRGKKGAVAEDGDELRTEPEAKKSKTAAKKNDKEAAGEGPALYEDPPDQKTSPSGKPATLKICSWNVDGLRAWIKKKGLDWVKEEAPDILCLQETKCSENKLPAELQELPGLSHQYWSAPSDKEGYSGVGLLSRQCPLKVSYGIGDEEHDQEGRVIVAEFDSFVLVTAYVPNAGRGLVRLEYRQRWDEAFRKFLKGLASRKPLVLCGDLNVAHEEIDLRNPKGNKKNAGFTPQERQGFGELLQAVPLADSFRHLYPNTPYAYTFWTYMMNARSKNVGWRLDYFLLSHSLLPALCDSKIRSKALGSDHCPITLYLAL
# Experiment: qHTS Assay for Inhibitors of the Human Apurinic/apyrimidinic Endonuclease 1 (APE1); note: nearly all actives have a fitted effect of over 55% in size
# Settings: recombinant APE1, TAMRA/BHQ-2 abasic DNA cleavage fluorescence; activity change, negative = inhibition: at 65.8 µM (top of the series)
# Text: The apurinic/apyrimidinic endonuclease APE1 is the primary mammalian enzyme responsible for the removal of abasic (or AP) sites in DNA and functions centrally in the base excision DNA repair (BER) pathway. […] Thus, targeting APE1 could improve the efficacy of current treatment paradigms by promoting selective sensitization or protection of diseased and normal cells, respectively.
# Inhibition of APE1 activity was screened by utilizing double-stranded short substrate containing tetrahydrofuran (THF) abasic site labeled with rhodamine-type fluorophore (TAMRA) at the 5'-end and with non-fluorescent Black Hole Quencher-2 (BHQ-2) at the opposing 3'-end. An increase in the fluorescence intensity due to incision of the abasic site by APE1 was used to measure the enzyme activity.
# NIH Chemical Genomics Center [NCGC]
# NIH Molecular Libraries Probe Centers Network [MLPCN]
# Assay Provider: David M. Wilson, III, National Institute on Aging, NIH
# Three uL of enzyme solution (0.75 nM APE1 final concentration) was dispensed to 1536-well Greiner black solid bottom plates. […] The plates were incubated for 15 min at room temperature, and then 1 uL of substrate solution (50 nM final concentration of TAMRA/BHQ-2) was added to start the reaction. The plates were immediately transferred into ViewLux High-throughput CCD imager (Perkin-Elmer) in order to measure the reaction progress in kinetic mode (three reads every 60 seconds) using 525 nm excitation and 598 nm emission fluorescence protocol. The fluorescence intensity difference between the third and the first time points was used to compute reaction progress. Results were normalized to buffer only columns and NSC13755 positive controls and negative control DMSO treated wells.
# Potency is the fitted concentration of half-maximal effect.
Compound,Potency,"activity change, negative = inhibition"
Nc1ccc2nc3c(=O)[nH]c(=S)[nH]c3nc2c1,0.501 µM (active),
O=C(CSc1nnc(-c2cccc([S+](=O)([O-])N3CCCC3)c2)n1-c1ccccc1)Nc1cccc(C(F)(F)F)c1,inactive,
O=C(CCC1CCCN(C(=O)c2ccc(F)c(F)c2)C1)N1CCN(c2ccccn2)CC1 (stereo not drawn),inactive,
CC1=C2[C@@H](O)[C@H]([C@@H](C)C(=O)NCCC(C)C)CC[C@@]2(C)C=CC1=O,inactive,
COC(=O)[C@@]1(Cc2ccccc2)[C@H]2c3cc(C(=O)N(C)C)n(CCSCCO)c3C[C@H]2CN1C(=O)c1ccccc1,inactive,
C=CCOC(=O)COCCC(C)C,inactive,
Cc1ccccc1NC(=O)CSC(=O)c1ccccc1,inactive,
Cc1ccc(N=C2NC(=O)/C(=C/C=C/c3ccco3)S2)cc1C,28.2 µM (active),
CCCCC/C=C\C/C=C\CCCCCCCCCC(N)=O,inactive,
C=CC(COCc1ccccc1)N(Cc1ccccc1)S(=O)(=O)c1ccccc1Br (stereo not drawn),inactive,
C=CCCN(Cc1ccccc1)S(=O)(=O)c1ccccc1Br,inactive and 199 nM (active),
OC(CCl)CCl,inactive,
CC(=O)CC(C)C,inactive,
OC[C@H]1O[C@@H](n2cnc3c(NC4CCCC4)ncnc32)[C@H](O)[C@H]1O,inactive,
C=CCCN(C(Cc1ccccc1)C(=O)OC)S(=O)(=O)c1cc(Br)ccc1Br (stereo not drawn),inactive,
C=C1C([C@@]2(C)C(OC(C)=O)CC(=O)O[C@@](C)(COC(C)=O)C2CC(=O)OC)C(OC=O)C(OC(=O)C(O)C(C)CC)[C@]2(C)C(c3ccoc3)CC(=O)C12O (stereo partly drawn),inactive,
CC(C)C(N)C(=O)OCCOCn1cnc2c(=O)[nH]c(N)nc21 (stereo not drawn),inactive,
C[C@@H]1O[C@@H](OC[C@H]2O[C@@H](Oc3cc(O)c4c(c3)O[C@H](c3ccc(O)c(O)c3)CC4=O)[C@H](O)[C@@H](O)[C@@H]2O)[C@H](O)[C@H](O)[C@H]1O,inactive,
O=C(c1ccco1)N1CCC[C@@]2(CCN(c3ccccc3)C2)C1,inactive,
c1ccc(CSc2nnc(-c3ccco3)c(-c3ccco3)n2)cc1,10 µM (active),
COC(=O)[C@@H]1C[C@@]2(O)[C@H](O)[C@H](O)[C@H](O)C[C@H]2N1CC1CCCCC1,inactive,
Cc1ccc(C(=O)NNc2ncnc3ccccc23)cc1,inactive,
CCCCC/C=C/C=C/C=O,inactive,
COc1ccccc1CNc1ncnc2ccc(-c3c(C)noc3C)cc12,inactive,
COc1ccc(-c2nn(-c3ccccc3)cc2/C=C2/SC(=S)N(CCCC(=O)O)C2=O)c(C)c1,29.9 µM (active),
CCC[C@@H]1C[C@@]1(CCC)C(NC(=O)c1ccc(-c2ccccc2)cc1)c1cccc(Cl)c1 (stereo partly drawn),inactive,

Compound,Potency,"activity change, negative = inhibition"
CC(=O)OCC1OC(C#CCCCc2ccccc2)C=CC1OC(C)=O (stereo not drawn),,10.7% [at 12.4 µM] (inactive) and -3.91% [at 12.4 µM] (inactive)
O=C(OCC(COC(=O)c1ccccc1)(COC(=O)c1ccccc1)COC(=O)c1ccccc1)c1ccccc1,inactive,
CC(C)=CCN1CCC2(CCc3ccccc32)CC1,inactive,
C=CCNc1oc(-c2cccnc2)nc1C#N,inactive,
C=CC(C1=CC(=O)C=CC1=O)c1ccc(O)cc1 (stereo not drawn),inactive,
C=Cc1ccc(C(=O)N2CCCC(CCC(=O)N3CCN(c4ccccn4)CC3)C2)cc1 (stereo not drawn),0.67 µM (active),
Cc1ccc(OCCCC(=O)NC(C)c2ccccc2)c(C)c1 (stereo not drawn),inactive,
CN1[C@H]2CC(OC(=O)[C@@H](CO)c3ccccc3)C[C@H]1[C@H]1O[C@H]12 (stereo partly drawn),inactive,
CC1(C)C=CC(=O)[C@]2(C)C1CC(=O)[C@]1(C)C2CC[C@@]2(C)C(c3ccoc3)OC(=O)C3OC321 (stereo partly drawn),inactive,
Cc1ccccc1NC(=O)CN1C(=O)N/C(=C\c2cccn2-c2cccc(C(=O)O)c2)C1=O,3.16 µM (active),
Cn1cc(-c2nc3cnc(N4CCNCC4)nc3n(CCc3ccccc3)c2=O)c2ccccc21,inactive,
C[C@H]1COC(=O)[C@H](CC(=O)OC(C)(C)C)C/C=C\C[C@@H](CC(=O)N[C@H](CO)Cc2ccccc2)C(=O)N1,inactive,
COc1ccc(C2=Nn3c(nnc3-c3ccccc3F)SC2)cc1OC,inactive,
COC(=O)C1(C)C=CC2(CCCCC2)N1C(C)=O (stereo not drawn),inactive,
C/C(CCN1CCCCc2nc(C)c(C)cc21)=N\O[C@@H](C)c1cn([C@@H]2COC[C@@H]2O)nn1,,11.9% [at 12.4 µM] (inactive)
CC(C)(C)OC(=O)C[C@@H]1C/C=C\C[C@@H](CC(=O)N(CCO)Cc2ccccc2)C(=O)N[C@H](Cc2ccccc2)COC1=O,inactive,
COc1cccc(Cn2c(=O)cnc3cncnc32)c1,inactive,
Cc1ccc(CCC(=O)Nc2ncc(Cc3cc(Cl)ccc3Cl)s2)o1,inactive,
Cn1c(SCC(=O)N/N=C/c2ccc(O)c(O)c2)nc2ccccc21,inactive,
O=c1c(O)c(Br)ccc2c(Br)c(O)c(O)c(O)c12,1.12 µM (active),
COC(=O)C1(C)C=CCN1C(=O)c1ccccc1 (stereo not drawn),inactive,
C[C@H]1Cc2c(-c3ccccc3)nc3c(c2CO1)CN(C(=O)C1CC1)CC3,,-1.16% [at 12.4 µM] (inactive)
O=c1nc2s/c(=C\c3ccco3)c(=O)n2nc1Cc1ccccc1,4.47 µM (active),
Cc1ccc(-c2nn(CC(C)(C)C)c3ncnc(N)c23)cc1,inactive,
N#Cc1ccc(CN2CCCC3(CCN(C(=O)c4ccco4)CC3)C2)cc1,inactive,
COc1ccccc1CNc1ccnc(-c2c(C)noc2C)n1,inactive,

Compound,Potency,"activity change, negative = inhibition"
CC(C)=CCC[C@]1(C)[C@@H](CC=C(C)C)C[C@@]2(CC=C(C)C)C(=O)[C@]1(C(=O)C(C)C)C(=O)C(CC=C(C)C)=C2O,inactive,
COc1ccc(Oc2ncc3nc(-c4ccc(F)cc4)c(=O)n(C)c3n2)cc1,inactive,
COC(=O)C1=C(C)N(Cc2ccccc2)C2=C3C(=O)N(c4ccccc4)C(=O)C3[C@@](O)(C(=O)OC)C(=O)N2C1c1ccccc1 (stereo partly drawn),,-8.1% [at 12.4 µM] (inactive) and -10.6% [at 12.4 µM] (inactive)
CN1CCCC1CCO[C@@](C)(c1ccccc1)c1ccc(Cl)cc1 (stereo partly drawn),inactive,
O=c1ccc2c(-c3ccccc3S(=O)(=O)O)c3ccc(O)c(O)c3oc-2c1O,0.0947 µM (active),
Cc1ccc(-c2nc(SCC(=O)Nc3ccccc3OC(F)F)c3c(C)c(C(=O)O)sc3n2)cc1,39.8 µM (active),
CCOc1cc(/C=N/NC(=O)CN2CCCCC2)ccc1O,inactive,
COc1ccc(Cl)cc1NC(=O)CCS(=O)(=O)c1ccc(Br)cc1,11.9 µM (active),
CC[C@H](C)[C@H](NC(=O)[C@H](Cc1ccc(O)cc1)NC(=O)[C@@H](NC(=O)[C@H](CCCN=C(N)N)NC(=O)[C@@H](N)CC(=O)O)C(C)C)C(=O)N[C@@H](Cc1cnc[nH]1)C(=O)N1CCC[C@H]1C(=O)N[C@@H](Cc1ccccc1)C(=O)O,inactive,
CCCN1[C@H](C(=O)OC)C[C@@]2(O)[C@@H](O)[C@@H](O)[C@@H](O)C[C@@H]12,inactive,
C#CCOCCOCCOCCNc1nc(N2CCN(C(=O)[C@H](Cc3ccc(O)cc3)n3cc(C(N)CC(C)C)nn3)CC2)nc(N2CCN(C(=O)[C@H](CCC(=O)O)n3cc(C(N)[C@H](C)CC)nn3)CC2)n1 (stereo partly drawn),inactive,
COC(=O)C1(C(C)=O)CC2=CC[C@H]3C(=O)N(c4ccccc4)C(=O)[C@H]3[C@@H]2Cc2ccccc2[C@@H]1C[N+](=O)[O-] (stereo partly drawn),inactive,
S=C(NCCCc1cnc[nH]1)NCCCN(Cc1ccc(Cl)c(Cl)c1)c1ccc(Br)cn1,inactive,
CCCCC[C@H](O)/C=C/[C@@H]1[C@@H](CC(=O)CCC(=O)O)[C@@H](O)C[C@H]1O,inactive,
Cc1ccc(C(=O)NNC(=O)c2ccc3c(c2)OCCO3)cc1,inactive,
O=C(Cl)c1ccc([N+](=O)[O-])cc1,inactive,
COc1c(O)cc2oc(-c3ccc(O)c(O)c3)cc(=O)c2c1O,7.08 µM (active),
Cc1sc2nc(CSCC(=O)NC3CCCCC3)[nH]c(=O)c2c1C,inactive,
O=C(CCC1CCCN(C(=O)Cc2ccc(F)cc2)C1)N1CCN(c2ccccn2)CC1 (stereo not drawn),inactive,
CC(C)(C)c1ccc(OC2C=CC(C#Cc3ccccc3)OC2CO)cc1 (stereo not drawn),,3.5% [at 12.4 µM] (inactive)
O=C(c1ccncc1)N1CCC2(CCN(Cc3cc(C(F)(F)F)cc(C(F)(F)F)c3)CC2)CC1,inactive,
CC(Oc1ccccc1)C(=O)N[C@@H]1C(=O)N2[C@@H]1SC(C)(C)[C@@H]2C(=O)O (stereo partly drawn),inactive,
CCCCS(=O)(=O)N1C2=NC(C(=O)OC)=C(C(=O)OC)[C@@H]3N(Cc4ccccc4)c4ccccc4[C@]23C[C@H]1C(=O)OC,,-4.13% [at 12.4 µM] (inactive)
CC(=O)OCC1OC(C#Cc2ccccc2Cl)C=CC1OC(C)=O (stereo not drawn),,-9.65% [at 12.4 µM] (inactive)
Cc1cc(C)c2nc(-c3ccco3)cc(C(=O)O)c2c1,7.08 µM (active),
CCCCCCCC[C@@H](O)/C=C/C=C/C=C\[C@@H](O)CCCC(=O)O,inactive,
